Source: PMC4336329 (PLoS ONE, 2015)
Screen size: about 310,000 compounds; about 14,000 (4.5%) showed an effect of 50% or more. The effect is printed as a negative number. This is one part of a sample in which strong results are shown more often than they occur.

molecular target: human ether-à-go-go-related gene (hERG) potassium channel (human, UniProt Q12809); test: primary screen, population patch clamp on CHO cells stably expressing hERG; higher = less effect of the substance
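Further: peak tail current of the secondary pulse compared with the same well before compound.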

Sequence of human ether-à-go-go-related gene (hERG) potassium channel (Q12809 whole entry, looked up): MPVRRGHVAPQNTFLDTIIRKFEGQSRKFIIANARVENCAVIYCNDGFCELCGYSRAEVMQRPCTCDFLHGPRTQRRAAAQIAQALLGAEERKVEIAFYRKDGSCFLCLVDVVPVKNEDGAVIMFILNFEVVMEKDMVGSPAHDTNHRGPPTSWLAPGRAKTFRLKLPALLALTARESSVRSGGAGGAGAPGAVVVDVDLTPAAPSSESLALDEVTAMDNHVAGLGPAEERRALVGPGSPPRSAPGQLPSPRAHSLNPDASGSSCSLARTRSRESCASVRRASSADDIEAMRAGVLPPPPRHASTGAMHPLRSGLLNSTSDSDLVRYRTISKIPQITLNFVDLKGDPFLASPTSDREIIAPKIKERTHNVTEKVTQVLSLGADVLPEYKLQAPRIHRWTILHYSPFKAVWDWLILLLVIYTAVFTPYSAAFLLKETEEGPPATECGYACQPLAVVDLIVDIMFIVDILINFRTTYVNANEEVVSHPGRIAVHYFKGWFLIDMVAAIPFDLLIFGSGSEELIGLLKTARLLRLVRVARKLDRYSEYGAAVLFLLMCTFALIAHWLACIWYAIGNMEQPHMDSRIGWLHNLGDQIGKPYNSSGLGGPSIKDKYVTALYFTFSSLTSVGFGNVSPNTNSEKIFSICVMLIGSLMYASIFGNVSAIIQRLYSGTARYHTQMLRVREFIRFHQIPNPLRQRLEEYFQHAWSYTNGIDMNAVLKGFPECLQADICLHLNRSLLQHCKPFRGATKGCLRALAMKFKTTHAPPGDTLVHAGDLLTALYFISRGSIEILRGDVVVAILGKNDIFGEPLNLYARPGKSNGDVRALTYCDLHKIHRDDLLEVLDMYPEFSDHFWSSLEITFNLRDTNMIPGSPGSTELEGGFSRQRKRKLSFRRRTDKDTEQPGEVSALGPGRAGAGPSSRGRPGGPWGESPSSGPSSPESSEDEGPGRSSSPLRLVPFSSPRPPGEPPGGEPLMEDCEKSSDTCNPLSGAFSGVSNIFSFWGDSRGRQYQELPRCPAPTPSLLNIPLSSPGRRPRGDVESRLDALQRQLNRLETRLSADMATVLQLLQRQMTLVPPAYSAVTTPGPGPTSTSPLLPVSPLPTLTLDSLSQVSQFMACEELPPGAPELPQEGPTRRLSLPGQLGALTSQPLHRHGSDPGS

| Compound | hERG current change (%, negative = inhibition) at 10uM |
| --- | --- |
| COc1cccc(OC)c1C(=O)OCC(=O)N(c1ccccc1)C1CCCCC1 | -4.4% |
| Cc1ccc(NC(=O)NCC(c2ccccc2)N(C)C)cc1 (centres unmarked) | 12.4% |
| COCCNC(=O)c1ccc(CN2CCC(Cc3ccccc3)CC2)cc1 | -11.6% |
| O=C(NCCC(NS(=O)(=O)OCC(Cl)(Cl)Cl)c1ccccc1)C(F)(F)F (centres unmarked) | -16.4% |
| COCCn1c(=S)[nH]c2ccccc21 | 28.7% |
| COC(=O)[C@@]1(Cc2ccc(F)cc2)[C@H]2c3cc(C(=O)N(C)C)n(CCSCCO)c3C[C@H]2CN1C(=O)c1ccccc1 | -34.4% |
| O=C(Cc1ccc(S(=O)(=O)N2CCOCC2)s1)N1CCN(c2ccc(C(F)(F)F)cc2[N+](=O)[O-])CC1 | -54.8% |
| O=C(NCCNc1ccccc1[N+](=O)[O-])c1ccccc1F | 4.11% |
| CC(C)CCn1c(=O)c2ccccc2n2c(CN3CCCC3)nnc12 | -2.3% |
| O=c1ccc(/C=C/c2ccccc2)nn1Cc1ccc(Cl)cc1Cl | 8.47% |
| O=C(Cn1ncc2c(=O)oc3ccccc3c21)NCCC1=CCCCC1 | -3.92% |
| O=C(O)C1CC(=O)N(c2ccc(F)cc2)C1 (centres unmarked) | 14.1% |
| CN(Cc1ccccc1)C(=O)CSc1nc2ccccc2c(=O)n1Cc1ccco1 | -3.56% |
| CC1(C)CC(=O)C2=C(C1)Nc1ccccc1N=C2.Cl | -8.52% |
| COCCNC(=O)c1onc(CSc2ccccc2)c1C(=O)O | 7.09% |
| CCOc1ccc(-n2ccnc2SCC(=O)N2CCCc3ccccc32)cc1 | -13.7% |
| O=C(c1ccc([N+](=O)[O-])cc1)N1CCSC1c1ccc(Cl)cc1 (centres unmarked) | -76.9% |
| CCN(CC)c1ccc(NC(=O)CN2CCN(CC(=O)Nc3ccc(OC)cc3)CC2)cc1 | -74.9% |
| CCOC(=O)C1CCCN(C(=S)Nc2ccc(OC)cc2)C1 (centres unmarked) | 5.25% |

| Compound | hERG current change (%, negative = inhibition) at 10uM |
| --- | --- |
| COc1ccccc1/C=C/CN1CCSCC1 | -3.74% |
| N#CCSc1ccccc1NC(=O)COc1ccc(-c2nnco2)cc1 | -66.3% |
| O=C(Nc1ccc(S(=O)(=O)N2CCOCC2)cc1)c1ccco1 | -20.3% |
| CCN1CCN(Cc2ccc(NC(=O)Nc3ccc(SC)cc3)cc2)CC1 | -44.5% |
| COc1ccc(N/C(N)=N/c2nc(CSc3ccc(Cl)cc3)cc(=O)[nH]2)cc1 | 17.5% |
| O=C(Cn1ncc2c(=O)oc3ccccc3c21)N1CCN(c2ccccn2)CC1 | -41% |
| CN1CCN(CC(=O)Nc2ccccc2[N+](=O)[O-])CC1 | -13.2% |
| CCN(CC)S(=O)(=O)c1cc(-c2nn(C)c(=O)c3ccccc23)ccc1C | -53.5% |
| Clc1ccc(OCCN2CCN(c3ncnc4sccc34)CC2)cc1 | -81.2% |
| Cn1c(CC(=O)Nc2ccccc2)nnc1SCCOc1ccccc1 | 2.08% |
| Cc1ccc(Cn2c(=N)c(C(=O)NC3CCCCC3)cc3c(=O)n4ccccc4nc32)cc1 | -65.7% |
| O=C(Cc1ccc(F)cc1)N1CCC(N2CCC(C(=O)N3CCOCC3)CC2)CC1 | 9.76% |
| CC(=O)N1CCN(c2ccccc2NC(=O)Cc2ccc(Cl)cc2)CC1 | -64.8% |
| CSc1ncccc1C(=O)N1CCCC(CCC(=O)NCc2ccccc2F)C1 (centres unmarked) | 6.52% |
| CCn1c(-c2ccccc2)c[nH]c1=S | 15.4% |
| Cc1cn2c(=O)c(C(=O)N3CCN(c4ccccc4Cl)CC3)cnc2s1 | -62.8% |
| O=C(Cn1cc(C(=O)COc2ccccc2)c2ccccc21)NCc1ccco1 | -0.105% |
| O=C(Nc1ccc2ccccc2c1)c1ccc(Cl)cc1Cl | 31% |
| Cc1ccccc1C(O)(Cc1ccccc1)C1CN2CCC1CC2.Cl (centres unmarked) | -55.2% |

| Compound | hERG current change (%, negative = inhibition) at 10uM |
| --- | --- |
| O=C(c1cccs1)N1CCN(CCc2ccccc2)CC1 | -48.6% |
| Cc1ccc(C(=O)N2CCN(c3ccccn3)CC2)cc1 | -14.3% |
| CNS(=O)(=O)c1ccc(Oc2ccc(S(=O)(=O)NC)cc2)cc1 | 13.2% |
| COc1ccc(NC(=O)c2ccccc2[N+](=O)[O-])cc1 | 9.48% |
| O=C(C1CCN(C2CCN(C/C=C/c3ccccc3)CC2)CC1)N1CCOCC1 | -53.4% |
| O=C(CSc1nnc(-c2ccco2)n1Cc1ccco1)NCc1ccccc1 | -50.8% |
| CCOC(=O)c1[nH]cnc1C(=O)Nc1ccc([N+](=O)[O-])cc1 | 4.57% |
| CCCCN(C(=O)CN1C(=O)C2CC=CCC2C1=O)c1c(N)n(CCC)c(=O)[nH]c1=O (centres unmarked) | 4.14% |
| O=S(=O)(c1ccc(F)cc1)N1CCN=C1SCc1cccnc1 | -27.6% |
| COc1ccccc1CCN1CCCC(CN(C)C(=O)c2ccc3nc[nH]c3c2)C1 (centres unmarked) | 12.1% |
| CC(=O)c1ccc(C(=O)Nc2nnc(-c3ccc(Cl)cc3)o2)cc1 | 4.1% |
| N#CCCN1CCN(C(=S)c2ccc(-c3ccc(Cl)c(Cl)c3)o2)CC1 | -14.1% |
| N#CC1=C(N)Oc2n[nH]c(-c3ccccc3)c2C12C(=O)Nc1ccccc12 (centres unmarked) | 17.4% |
| Cc1cc2c(sc3c(C)ccc(C)c32)c(C)n1.Cl | 3.48% |
| CCOC(=O)C1CCN(C(=O)CN(c2ccc3c(c2)OCCO3)S(=O)(=O)c2ccccc2)CC1 | -53.1% |
| O=C(Nc1nc2ccccc2[nH]1)c1cccc(Cl)c1 | 17.5% |
| Cc1cc(C)cc(NC(=S)NC2CC3CCCC(C2)N3C2CCCC2)c1 (centres unmarked) | -77.5% |
| Cc1ccc(/C=C/C(=O)Nc2cccc(S(=O)(=O)N3CCOCC3)c2)o1 | -19.9% |
